Screens (PubChem BioAssay)
Sampled rows, rich in hits. Any-hit rate of the full collection: about 2.9%.
MEKK2mut PB1 HTS: signal of MEK5 binding to mutant human MEKK2 PB1 domain; bead flow cytometry, Alexa488-MEK5 binding to MEKK2 mutant; percent response, % at 10 µM; 0.35% of 290,000 active; in the data active = percent response above about 24%, passing the limit was not always enough
ABCB6 inh 2: inhibitors of human ABC transporter ABCB6; AID 602162; 0.19% of 360,000 active; Q9NP58; K562-ABCB6 porphyrin accumulation, flow cytometry, 1 h; active compounds read low; fluorescence ratio to DMSO, % at 10 µM;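 active = fluorescence ratio to DMSO below 75%, the collection mean minus 3 SD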;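 also: signal is porphyrin accumulated inside mitochondria; 100% equals median channel fluorescence of DMSO control wells; lower ratio means ABCB6 inhibition with less porphyrin fluorescence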
MEKK3 PB1 HTS: modulators (inhibitors or enhancers) of MEK5 binding to human MEKK3 PB1 domain. bead-based flow cytometry, Alexa488-MEK5 binding to MEKK3; actives lie on both sides; 0 = blocked by unlabeled MEK5, 100 = vehicle. binding response (% of control), % at 10 µM. 1.4% of 290,000 active. AID 1529;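 active = binding response more than 3 SD above or below the average of its plate-row segment, actives on both sides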;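 also: Alexa488 bead fluorescence after subtracting the streptavidin-only scavenger bead signal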
Target sequence (Q99759 whole entry, looked up, the tested form may be a part): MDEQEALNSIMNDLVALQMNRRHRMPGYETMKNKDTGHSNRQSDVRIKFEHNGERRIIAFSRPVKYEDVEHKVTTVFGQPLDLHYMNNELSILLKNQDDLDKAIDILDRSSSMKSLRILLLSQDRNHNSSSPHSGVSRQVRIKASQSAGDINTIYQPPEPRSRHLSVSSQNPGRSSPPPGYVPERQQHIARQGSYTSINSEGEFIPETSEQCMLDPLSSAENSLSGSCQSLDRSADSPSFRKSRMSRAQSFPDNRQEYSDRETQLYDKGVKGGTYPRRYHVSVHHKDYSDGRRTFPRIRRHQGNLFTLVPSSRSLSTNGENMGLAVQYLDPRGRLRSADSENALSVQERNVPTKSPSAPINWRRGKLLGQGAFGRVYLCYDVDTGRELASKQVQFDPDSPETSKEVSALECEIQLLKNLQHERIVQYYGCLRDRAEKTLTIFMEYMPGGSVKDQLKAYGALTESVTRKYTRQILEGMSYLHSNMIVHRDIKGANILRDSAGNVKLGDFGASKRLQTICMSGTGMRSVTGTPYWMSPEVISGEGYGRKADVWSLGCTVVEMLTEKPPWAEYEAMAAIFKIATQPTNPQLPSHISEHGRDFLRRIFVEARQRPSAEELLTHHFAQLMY
CRFR2-BP ag: agonists of human CRF-binding protein/CRF-R2 receptor complex; 0.46% of 350,000 active; HEK293 CRF-R2/CRF-BP, calcium dye fluorescence (FLIPR); percent of saturating CRF peptide response; activation, % at 13.2 µM;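 active = activation of at least 50%, plus an integration ratio under a set limit after plate pattern correction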;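 also: plate controls were neutral control wells without compound for no effect and CRF at EC100 for full effect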
CRFR2-BP antag: antagonists of CRF-binding protein/CRF-R2 receptor complex | 0.59% of 350,000 active | HEK293 CRF-R2/CRF-BP, CRF-induced calcium fluorescence | AID 588475 | inhibition, % at 11.8 µM;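 active = inhibition of the ligand-induced calcium signal above about 50% at the single tested concentration, limit read from the data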
MEKK2 WT-MEK5: raises or lowers MEK5 binding to wildtype human MEKK2 PB1 domain. 1.1% of 290,000 active. binding response (% of control), % at 10 µM. bead flow cytometry, Alexa488-MEK5 binding to MEKK2 WT; actives lie on both sides; in the data active = binding response below about 67% or above about 130%
MEKK2wt confirm: raises or lowers MEK5 binding to wildtype human MEKK2, retest; 2.4% of 5,900 active; shares compounds with MEKK3 PB1 HTS; binding response (% of control), % at 10 µM; bead flow cytometry, Alexa488-MEK5 binding to MEKK2 WT; actives lie on both sides; in the data active = binding response below about 16% or above about 210%; inactive = in between
MEKK2mut confirm: signal of MEK5 binding to mutant human MEKK2, retest | 2% of 5,900 active | shares compounds with MEKK3 PB1 HTS | percent response, % at 10 µM | bead flow cytometry, Alexa488-MEK5 binding to MEKK2 mutant; in the data active = percent response mostly above about 71%, no sharp cut-off; inactive = mostly below about 38%;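 also: higher means compound restores mutant binding toward wildtype level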
MEKK3-MEK5 inh: confirmation of inhibitors of MEK5 binding to human MEKK3 | bead flow cytometry, Alexa488-MEK5 binding to MEKK3; active compounds read low | AID 1894 | 1.8% of 5,900 active | binding response (% of control), % at 10 µM | shares compounds with MEKK3 PB1 HTS;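 active = binding response below 72% of control, or above a set upper limit, though filed actives all read lower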;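 also: 100% = DMSO only wells and 0% = binding blocked by excess unlabeled MEK5; lower values mean stronger disruption of MEK5 binding to MEKK3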
The depositor's hits bear a star; i = inactive; . = no result given; [ ] = another dose, or the depositor's remark.

SMILES | MEKK2mut PB1 HTS | ABCB6 inh 2 | MEKK3 PB1 HTS | CRFR2-BP ag | CRFR2-BP antag | MEKK2 WT-MEK5 | MEKK2wt confirm | MEKK2mut confirm | MEKK3-MEK5 inh
CSc1nc(C)c(Oc2ccccc2)c(=O)n1C | -21 | 92 | -1.0*[inhibitor] | 0 | 18 | -1.0*[inhibitor] | 99 | 3 | 102
COC(=O)c1cc(-c2ccc(S(=O)(=O)N3CCCC3)cc2)c(C(F)(F)F)s1 | -25 | 98 | 87 | 4 | 39 | 88 | . | . | .
COC(=O)C1CCN(Cc2ccc(OCCCN3CCN(c4ccc([N+](=O)[O-])cc4)CC3)cc2)CC1 | 39 | 103 | 105 | 7 | 2 | 144* | 108 | -1 | 86
COC/C=C/C1=CC2=CC(=O)C(C)(OC(=O)c3cnc4ccccc4n3)C(=O)C2=CN1CC(C)C (stereo not given) | -2 | 97 | 80*[inhibitor] | 0 | -1 | 85 | 101 | 3 | 101
O=C(NCCc1c[nH]c2ccccc12)c1cnccn1 | -3 | 96 | 74*[inhibitor] | -1 | 20 | 76 | 105 | 3 | 101
COc1ccccc1C1c2ccc3ccccc3c2Oc2ncn(CCCO)c(=N)c21 (stereo not given) | 6 | 94 | 100 | -1 | -22 | 121 | . | . | .
C[C@@H]1CN([C@@H](C)CO)C(=O)CCCn2nncc2CO[C@H]1CN(C)S(=O)(=O)c1ccc(Oc2ccccc2)nc1 | . | 103 | . | -1 | 7 | . | . | . | .
CCOC(=O)c1c(NC(=O)c2ccc(C)cc2)sc2c1CC(C)(C)NC2(C)C | 30 | . | 107 | . | . | 138* | 119 | 11 | 109
Cc1nc(SCC(=O)N2CCN(C(=O)c3cccs3)CC2)c2c(C)c(C)sc2n1 | . | 87 | . | -3 | 5 | . | . | . | .
CC(Oc1ccccc1)C(=O)NNC(=O)c1ccccn1 (stereo not given) | -4 | 101 | 100 | 0 | -8 | 99 | . | . | .
CCC(=O)Nc1nnc(SCc2ccc(F)cc2)s1 | 2 | 107 | 2.0*[inhibitor] | 0 | -5 | 3.0*[inhibitor] | 102 | 2 | 110
COc1cc(NC(=O)CCc2nnc3ccc(N4CCC(C)CC4)nn23)cc(OC)c1 | -1 | 101 | 99 | -2 | 2 | 102 | . | . | .
CCN(CC(=O)Nc1cc(S(=O)(=O)N2CCCCC2)ccc1C)Cc1ccccc1 | . | 96 | . | 0 | -3 | . | . | . | .
Cc1ccc(-c2nc(N3CCOCC3)sc2C(=O)N2CCCCC2)cc1 | -7 | 96 | 97 | 0 | 1 | 94 | . | . | .
Cc1nc(-c2nc(-c3c(C(=O)NN)noc3C)cs2)cs1 | 6 | 96 | 147* | -2 | -16 | 122 | 109 | 9 | 106
O=C(N/N=C/c1cccnc1)C(O)c1ccccc1 (stereo not given) | 1 | 99 | 146* | 6 | 9 | 110 | 106 | 4 | 107
O=C(NC1CC1)c1cccc(NC(=O)c2cc(S(=O)(=O)N3CCOCC3)ccc2Cl)c1 | . | 95 | . | -1 | 12 | . | . | . | .
CC1(C)C2CC[C@]3(C)C(CC=C4[C@@H]5C[C@@](C)(CO)[C@@H]6C[C@@]5(CC[C@]43C)C(=O)O6)[C@@]2(C)CC[C@@H]1O (stereo not given in full) | 3 | . | 99 | -2 | -13 | 101 | . | . | .
COc1cc(NC(=O)CN(C)Cc2ccc(OC(F)F)cc2)c(C)cc1[N+](=O)[O-] | 4 | 90 | 100 | -1 | 9 | 99 | . | . | .
CSc1ccc(-c2sc(Nc3ccccc3)n[n+]2-c2ccccc2)cc1 | 10 | 102 | 106 | -2 | 12 | 148* | 121 | 31 | 102
Cc1ccc(NC(=O)Cn2nnc(C(=O)NCc3cccs3)c2N)cc1F | -10 | 105 | 90 | 1 | -1 | 88 | . | . | .
Cc1ccc(C(=O)NCCC(=O)NCc2ccco2)cc1 | 6 | 101 | 103 | 0 | -9 | 104 | . | . | .
O=C(O)C(CCc1ccccc1)N1C(=O)c2ccccc2C1=O (stereo not given) | . | 99 | . | -2 | -6 | . | . | . | .
Cc1cc(-c2n[nH]c(=S)n2/N=C/c2ccc(Cl)c([N+](=O)[O-])c2)n[nH]1 | 0 | 100 | 155* | 0 | -10 | 109 | 103 | -5 | 104
CCN(CC)c1ccc(C=N/C(C#N)=C(\N)C#N)cc1 | -10 | i | 1.0*[inhibitor] | 35 | -21 | . | 83 | -9 | 85
SMILES | MEKK2mut PB1 HTS | ABCB6 inh 2 | MEKK3 PB1 HTS | CRFR2-BP ag | CRFR2-BP antag | MEKK2 WT-MEK5 | MEKK2wt confirm | MEKK2mut confirm | MEKK3-MEK5 inh
CCOc1ccc(NS(=O)(=O)c2ccc3c(c2)N(C(C)=O)CCS3)cc1 | -7 | 102 | 99 | 1 | -11 | 94 | . | . | .
CCCC(=O)Nc1nc2c(C)c(Cl)ccc2s1 | 8 | 98 | 103 | 1 | 3 | 100 | . | . | .
COCCCNC(=O)CN(Cc1ccccc1)S(=O)(=O)c1ccccc1 | 27* | 102 | 103 | 0 | -10 | 108 | 104 | 2 | 102
C=CCOc1ccc(C(=O)n2cc(C(=O)OC)c3ccccc32)cc1 | 2 | 97 | 106 | 5 | -5 | 106 | . | . | .
Cc1ccccc1C(=O)OCc1nnc(-c2ccc(Cl)cc2)o1 | 6 | 92 | 146* | -1 | -2 | 121 | 93 | -5 | 98
CC(=O)N1CCN(c2ccccc2NC(=O)c2ccc(-c3cccc([N+](=O)[O-])c3)o2)CC1 | -25 | 96 | 74 | -2 | 4 | 73 | . | . | .
COc1ccc(CNC(=O)/C(C#N)=C2\N=C(NC(=O)c3cccs3)c3ccccc32)cc1 | 0 | 109 | 74*[inhibitor] | 1 | -32 | 93 | 100 | 3 | 108
COc1ccc(C(CC(=O)NCc2ccco2)c2ccc(F)cc2)cc1 (stereo not given) | 0 | 98 | 101 | -1 | -3 | 99 | . | . | .
COc1ccc(CNCCC(c2ccc(OC)cc2)c2ccccc2OC)cc1 (stereo not given) | 21 | 96 | 106 | 0 | 0 | 147* | 149 | 41 | 104
O=C(NCCc1ccccc1)C(=O)NCC1CCCO1 (stereo not given) | -21 | 100 | 12*[inhibitor] | -3 | 3 | 17*[inhibitor] | 98 | -1 | 101
CCN(CC)S(=O)(=O)c1ccc(-c2cc(C(=O)OC)sc2C(F)(F)F)cc1 | 23 | 95 | 130* | 1 | 3 | 126 | 106 | 2 | 100
